Experimental findings from ChEMBL document CHEMBL1157539, “Thousands of chemical starting points for antimalarial lead identification” (Nature, 2010) are described below.

The subject of the first assay is Plasmodium falciparum. The assay can be described thus: GSK_TCMDC: Inhibition of Plasmodium falciparum 3D7 in whole red blood cells, using parasite LDH activity as an index of growth. Test compounds present at 2uM. It counts as functional.
Take `CCOC(=O)CC[C@@H](NC(=O)c1ccc(NCc2ccc3ccc4nc(C)[nH]c(=O)c4c3c2)cc1F)C(=O)N[C@@H](Cc1c[nH]c2ccccc12)C(=O)OCC`: the Inhibition was determined as 98%.
For `CCc1sc(N2CCN(C)CC2)nc1C(=O)NCCc1ccc(Cl)c(Cl)c1.O=C(O)C(F)(F)F`, the Inhibition is given as 92%.
On the same count and under the same terms, in the case of `O=C(Nc1cccc(-c2ccc(-c3nc4cc(F)ccc4[nH]3)cc2)c1)c1ccncc1` it was 100%; in that of `O=C(CSc1nn(-c2ccccc2)c(=S)s1)c1c[nH]c2ccccc12`, 93%; in that of `NC(=O)c1ccccc1OCC(=O)Nc1cccc(-c2ccc(-c3nc4ccccc4[nH]3)cc2)c1`, 95%.
Molecule `CN1CCCC(CN2CCN(Cc3ccc(-c4cccc(-c5nc6ccccc6[nH]5)c4)cc3)CC2)C1.O=C(O)C(F)(F)F` (stereo not given) displayed an Inhibition of 100%.
Turning to `Cc1[nH]c2c(C)cccc2c1C1CCN(CCC2CCN(C(=O)/C=C/c3ccc(Cl)c(Cl)c3)CC2)CC1`, the Inhibition is listed as 100%.
Same read-out and setting: in the case of `COc1ccc(NC(=O)CCNc2cc(C)nc(NCCOc3ccccc3)n2)cc1.O=C(O)C(F)(F)F` it was 96%.
On the same count and under the same terms, with `C[C@@H](Nc1nc(NCc2ccccc2)c2sccc2n1)c1ccccc1` the figure was 91%; with `COc1cc2ncnc(Nc3ccc(OCc4ccccc4)c(I)c3)c2cc1OC.Cl`, 98%.
On the same count and under the same terms, in the case of `Cc1cc(Cl)c(Cl)cc1NC(=O)Nc1cccc(C(F)(F)F)c1` it was 93%; in that of `Cc1sc2ccc(Cl)cc2c1S(=O)(=O)Nc1ccc2nccc(N3CC(C)NC(C)C3)c2c1.Cl` (stereo not given), 100%.
`Nc1c2c(nc3ccc(C(=O)Nc4ccc(Br)cc4)cc13)CCCC2` returned an Inhibition of 100%.
On the same count and under the same terms, with `COc1ccc2nccc([C@H](O)CN3CCC(NCc4cc(C)c5c(c4)OCCO5)CC3)c2n1.Cl` the figure was 96%.
The same measure, in the same setting: with `COc1cccc(C(=O)N2CCN(Cc3cccc(NC(=O)c4cccs4)c3)CC2)c1.O=C(O)C(F)(F)F` the figure was 95%; with `Fc1cccc(-c2ccc3c(c2)CC(NCc2c[nH]c4cnccc24)C3)c1` (stereo not given), 100%; with `COc1ccc(Nc2ccnc3cc(Cl)ccc23)cc1OC`, 100%.
Same read-out and setting: in the case of `CCCCn1c(Sc2ccc(C#N)c([N+](=O)[O-])c2)nnc1-c1cc(OC)cc(OC)c1` it was 94%; in that of `COc1cc2nc(N3CCC(CNC(=O)c4cccc5cc[nH]c45)CC3)nc(N)c2cc1OC`, 98%; in that of `Cc1nc(N)nc(N)c1OCCCCCCOc1ccccc1.Cl`, 95%.
Consider `CN(C)CCOc1ccc(N2CCN(CCCCNC(=O)c3ccc(NC(=O)c4ccc(Cl)cc4)cc3)CC2)cc1`, for which the Inhibition was determined as 99%.
Turning to `COc1ccc(C=C2SC(=N)N(c3ccccc3OC)C2=O)cc1`, the Inhibition worked out at 97%.
The same measure, in the same setting: in the case of `NC(=O)c1ccsc1NC(=O)CNC(c1ccccc1)c1ccccc1` it was 88%; in that of `COc1cc2c(cc1C=CC(=O)N1CCN(Cc3nc(O)c4c(C)c(C)sc4n3)CC1)OC(C)C2` (stereo not given), 82%; in that of `O=C(Nc1ccccc1F)NC1CCN(c2ccnc(Nc3ccc(F)cc3)n2)C1` (stereo not given), 95%.
Still for that read-out and setting: with `COc1cc2c(cc1N1CCN(C)CC1)N(C(=O)Nc1ccc(-c3ccncc3)c(Cl)c1Cl)CC2` the figure was 100%.
With `Cc1ccccc1C1CCN(C2CCC(NC(=O)c3ccc4c(c3)-c3nocc3C(C)O4)CC2)CC1` (stereo not given), the Inhibition worked out at 88%.
On the same count and under the same terms, with `COc1ccc(-c2cccc(NC(=O)c3ccc(Cl)cc3)c2)cc1CN(C)CCN(C)C.O=C(O)C(F)(F)F` the figure was 99%; with `Cc1[nH]c(C)c(-c2ccc(OCc3ccc(F)cc3)cc2)c(=O)c1Cl`, 95%; with `O=C(NCC1CCC(C(=O)O)CC1)c1ccc(/C=C/C(=O)N2CCc3ccccc3C2c2ccc3c(c2)OCO3)cc1` (stereo not given), 91%.
As for `CCNc1cc(C(=O)N[C@@H](Cc2ccccc2)[C@H](O)CNCCc2cc(OC)cc(OC)c2)cc(N2CCCCS2(=O)=O)c1.Cl`, the Inhibition is 89%.
Same read-out and setting: with `CN(C(=O)/C=C/c1cc(C(F)(F)F)ccc1F)C1CCN(CCCCCNC(=O)/C=C/c2ccc(Cl)c(Cl)c2)C1` (stereo not given) the figure was 93%; with `CC(C)[C@H](NC(=O)c1ccc(O)c(-c2ccc(Cl)c(Cl)c2)c1)C(=O)NCCN1CCCC1`, 98%; with `CCCCOc1ccc(/C=C/c2ccc(-c3c(C)[nH]c(C)c(Cl)c3=O)s2)cc1`, 97%.
Same read-out and setting: with `CN(C)c1ccc2c(c1)Sc1cc(N(C)C)ccc1N2C(=O)CCCC(=O)[O-].[Na+]` the figure was 96%.
In the case of `CC(=NNC(=N)N)c1ccc2c(ccc3ccccc32)c1.Cl`, the Inhibition is given as 100%.
`Cc1cc(N2CCCN(C)CC2)nc(Nc2ccc(Br)cc2)n1` registered an Inhibition of 94%.
Still for that read-out and setting: with `COc1ccc(-c2csc(NC(=O)CCC(=O)O)n2)cc1OC` the figure was 94%; with `CC1(C)C=C(c2ccncc2)c2cc(Cl)ccc2O1.Cl`, 97%.
On the same count and under the same terms, with `O=C(O)C(F)(F)F.O=S(=O)(NCCN1CCCC1)c1ccc(-c2cccc(CNCc3ccc(F)cc3)c2)s1` the figure was 99%.

A further assay has as its system Plasmodium falciparum. Put plainly: GSK_TCMDC: Inhibition of Plasmodium falciparum Dd2 in whole red blood cells, using parasite LDH activity as an index of growth. Test compounds present at 2uM. It counts as functional.
Regarding `CCOC(=O)CC[C@@H](NC(=O)c1ccc(NCc2ccc3ccc4nc(C)[nH]c(=O)c4c3c2)cc1F)C(=O)N[C@@H](Cc1c[nH]c2ccccc12)C(=O)OCC`, the Inhibition was determined as 77%.
On the same count and under the same terms, in the case of `CCc1sc(N2CCN(C)CC2)nc1C(=O)NCCc1ccc(Cl)c(Cl)c1.O=C(O)C(F)(F)F` it was 49%; in that of `O=C(Nc1cccc(-c2ccc(-c3nc4cc(F)ccc4[nH]3)cc2)c1)c1ccncc1`, 96%; in that of `O=C(CSc1nn(-c2ccccc2)c(=S)s1)c1c[nH]c2ccccc12`, 68%.
On the same count and under the same terms, with `NC(=O)c1ccccc1OCC(=O)Nc1cccc(-c2ccc(-c3nc4ccccc4[nH]3)cc2)c1` the figure was 46%.
On to `CN1CCCC(CN2CCN(Cc3ccc(-c4cccc(-c5nc6ccccc6[nH]5)c4)cc3)CC2)C1.O=C(O)C(F)(F)F` (stereo not given), for which the Inhibition stood at 100%.
The same measure, in the same setting: in the case of `Cc1[nH]c2c(C)cccc2c1C1CCN(CCC2CCN(C(=O)/C=C/c3ccc(Cl)c(Cl)c3)CC2)CC1` it was 79%; in that of `COc1ccc(NC(=O)CCNc2cc(C)nc(NCCOc3ccccc3)n2)cc1.O=C(O)C(F)(F)F`, 2%.
On the same count and under the same terms, with `C[C@@H](Nc1nc(NCc2ccccc2)c2sccc2n1)c1ccccc1` the figure was 75%; with `COc1cc2ncnc(Nc3ccc(OCc4ccccc4)c(I)c3)c2cc1OC.Cl`, 62%.
The same measure, in the same setting: with `Cc1cc(Cl)c(Cl)cc1NC(=O)Nc1cccc(C(F)(F)F)c1` the figure was 99%.
`Cc1sc2ccc(Cl)cc2c1S(=O)(=O)Nc1ccc2nccc(N3CC(C)NC(C)C3)c2c1.Cl` (stereo not given) showed an Inhibition of 100%.
On the same count and under the same terms, in the case of `Nc1c2c(nc3ccc(C(=O)Nc4ccc(Br)cc4)cc13)CCCC2` it was 99%; in that of `COc1ccc2nccc([C@H](O)CN3CCC(NCc4cc(C)c5c(c4)OCCO5)CC3)c2n1.Cl`, 35%; in that of `COc1cccc(C(=O)N2CCN(Cc3cccc(NC(=O)c4cccs4)c3)CC2)c1.O=C(O)C(F)(F)F`, 95%.
Still for that read-out and setting: in the case of `Fc1cccc(-c2ccc3c(c2)CC(NCc2c[nH]c4cnccc24)C3)c1` (stereo not given) it was 68%; in that of `COc1ccc(Nc2ccnc3cc(Cl)ccc23)cc1OC`, 91%; in that of `CCCCn1c(Sc2ccc(C#N)c([N+](=O)[O-])c2)nnc1-c1cc(OC)cc(OC)c1`, 70%.
Same read-out and setting: with `COc1cc2nc(N3CCC(CNC(=O)c4cccc5cc[nH]c45)CC3)nc(N)c2cc1OC` the figure was 24%; with `Cc1nc(N)nc(N)c1OCCCCCCOc1ccccc1.Cl`, 0%; with `CN(C)CCOc1ccc(N2CCN(CCCCNC(=O)c3ccc(NC(=O)c4ccc(Cl)cc4)cc3)CC2)cc1`, 98%.
Molecule `COc1ccc(C=C2SC(=N)N(c3ccccc3OC)C2=O)cc1` displayed an Inhibition of 95%.
Same read-out and setting: in the case of `NC(=O)c1ccsc1NC(=O)CNC(c1ccccc1)c1ccccc1` it was 37%; in that of `COc1cc2c(cc1C=CC(=O)N1CCN(Cc3nc(O)c4c(C)c(C)sc4n3)CC1)OC(C)C2` (stereo not given), 87%; in that of `O=C(Nc1ccccc1F)NC1CCN(c2ccnc(Nc3ccc(F)cc3)n2)C1` (stereo not given), 74%.
On the same count and under the same terms, in the case of `COc1cc2c(cc1N1CCN(C)CC1)N(C(=O)Nc1ccc(-c3ccncc3)c(Cl)c1Cl)CC2` it was 4%; in that of `Cc1ccccc1C1CCN(C2CCC(NC(=O)c3ccc4c(c3)-c3nocc3C(C)O4)CC2)CC1` (stereo not given), 37%.
On the same count and under the same terms, with `COc1ccc(-c2cccc(NC(=O)c3ccc(Cl)cc3)c2)cc1CN(C)CCN(C)C.O=C(O)C(F)(F)F` the figure was 61%.
With `Cc1[nH]c(C)c(-c2ccc(OCc3ccc(F)cc3)cc2)c(=O)c1Cl`, the Inhibition was 96%.
`O=C(NCC1CCC(C(=O)O)CC1)c1ccc(/C=C/C(=O)N2CCc3ccccc3C2c2ccc3c(c2)OCO3)cc1` (stereo not given): the Inhibition is recorded as 17%.
The same measure, in the same setting: with `CCNc1cc(C(=O)N[C@@H](Cc2ccccc2)[C@H](O)CNCCc2cc(OC)cc(OC)c2)cc(N2CCCCS2(=O)=O)c1.Cl` the figure was 28%; with `CN(C(=O)/C=C/c1cc(C(F)(F)F)ccc1F)C1CCN(CCCCCNC(=O)/C=C/c2ccc(Cl)c(Cl)c2)C1` (stereo not given), 1%.
On the same count and under the same terms, in the case of `CC(C)[C@H](NC(=O)c1ccc(O)c(-c2ccc(Cl)c(Cl)c2)c1)C(=O)NCCN1CCCC1` it was 83%.
The same measure, in the same setting: with `CCCCOc1ccc(/C=C/c2ccc(-c3c(C)[nH]c(C)c(Cl)c3=O)s2)cc1` the figure was 96%.
In turn, `CN(C)c1ccc2c(c1)Sc1cc(N(C)C)ccc1N2C(=O)CCCC(=O)[O-].[Na+]` gave an Inhibition of 81%.
As to `CC(=NNC(=N)N)c1ccc2c(ccc3ccccc32)c1.Cl`, the Inhibition amounted to 15%.
Same read-out and setting: with `Cc1cc(N2CCCN(C)CC2)nc(Nc2ccc(Br)cc2)n1` the figure was 14%; with `COc1ccc(-c2csc(NC(=O)CCC(=O)O)n2)cc1OC`, 0%.
The same measure, in the same setting: with `CC1(C)C=C(c2ccncc2)c2cc(Cl)ccc2O1.Cl` the figure was 22%.
On the same count and under the same terms, with `O=C(O)C(F)(F)F.O=S(=O)(NCCN1CCCC1)c1ccc(-c2cccc(CNCc3ccc(F)cc3)c2)s1` the figure was 50%.
